Data: PubChem BioAssay AID449762 (Southern Research Specialized Biocontainment Screening …, 2010)
Where “and” joins values, the source holds several entries; their conditions need not be identical. Equal entries are not always repeated. Out of some 330,000 compounds screened, about 1,900 (0.58%) were called active. About 4% were inconclusive and are not listed. Not all results are given here. Potency and affinity values are given separately. Values without a mark were called inactive. Rule as the data show it: inconclusive = inhibition above about 70% without an active follow-up result; inactive = below that.

Test: M. tuberculosis growth inhibition, HTS (AID 449762);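 also: bacterial growth assessed after seven days of incubation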
Conditions: M. tuberculosis H37Rv growth inhibition, 7H9 media; at 25 µM; stronger effect = higher value

| Structure (SMILES) | inhibition |
| --- | --- |
| Cc1ccc(CNC(=O)CN(C)S(=O)(=O)c2cnc[nH]2)cc1 | -4.45% |
| Cc1cccc(C)c1NC(=O)COc1ccccc1C(=O)Nc1ccc(Br)cn1 | 3.17% |
| O=C(NC(=S)Nc1ccccc1Cl)C1CC1 | 11.2% |
| COc1cc(NC(=O)C2CCN(S(=O)(=O)c3cccc4nonc34)CC2)cc(OC)c1 | 2.95% |
| CCOC(=O)CC(=O)CSc1ncnc2c1nnn2-c1ccc(F)cc1 | -7.23% |
| CCOC(=O)C(CC)Sc1ncnc2c1nnn2-c1ccc(F)cc1 (configuration not stated) | -6.34% |
| COC(=O)c1cc(NC(=O)C(C)c2ccc(CC(C)C)cc2)ccc1O (configuration not stated) | 20.8% |
| CC1CCCN(C(=O)COC(=O)c2cccc(NS(=O)(=O)c3ccccc3)c2)C1 (configuration not stated) | -11.8% |
| O=C(O)c1cccc(-c2nnn(Cc3ccccc3)n2)c1 | -10.4% |
| O=C(Cn1nnc(-c2ccccc2)n1)OCc1ccccc1 | -6.9% |
| CCCCc1nnc(NC(=O)C(=O)OCC)s1 | -3.95% |
| Cc1ccsc1C(=O)Nc1cccc(-n2cnnn2)c1 | -0.76% |
| CCN(CC)S(=O)(=O)c1ccc(/C=C/C(=O)OCC(=O)N(C(C)C)C(C)C)cc1 | 3.48% |
| CCN(CC)S(=O)(=O)c1ccc(/C=C/C(=O)OCC(=O)N(C)C)cc1 | 4.6% |
| COc1ccc(NC(=S)N(CCCN2CCCC(C)C2)Cc2cccs2)cc1 (configuration not stated) | 6.16% |
| N#Cc1ccc(Cn2ccnc2C(=O)Nc2ccccc2)cc1 | 0.04% |
| CCN(CC)CCN1C(=O)C(=O)/C(=C(/O)c2ccc(S(=O)(=O)N3CCOCC3)cc2)C1c1ccc(C(C)C)cc1 (configuration not stated) | 1.15% |
| CCNCc1nc2cc(OC)c(OC)cc2c(=O)[nH]1 | 2.16% |
| CCOC(=O)c1sc2nc(C)nc(SC(C)C(=O)NC3CC3)c2c1C (configuration not stated) | 44% |
| CCOC(=O)c1sc2nc(C)nc(SCC(=O)NC(C)CCc3ccccc3)c2c1C (configuration not stated) | -5.1% |
| O=C(c1ccc(F)cc1)C(CCCCCC(CN1CCOCC1)C(=O)c1ccc(F)cc1)CN1CCOCC1 (configuration not stated) | 2% |
| COc1ncnc2c1oc1ccccc12 | 6.25% |
| Nc1ccc(-c2nc3c(ccc4ccccc43)[nH]2)cc1 | 6.07% |

| Structure (SMILES) | inhibition |
| --- | --- |
| c1cncc(-c2nc3c(ccc4ccccc43)[nH]2)c1 | -6.09% |
| O=C(Nc1ccc(S(=O)(=O)Nc2ccnn2-c2ccccc2)cc1)C(F)(F)F | 56.7% |
| CC(=O)NC(CC(=O)Nc1nc(-c2ccc(N(C)S(C)(=O)=O)cc2)cs1)c1ccccc1 (configuration not stated) | -3.7% |
| CC(C)Nc1nc(-c2ccccc2)nc(-n2ccnc2)n1 | 12.9% |
| CCCCCNc1nc(-c2ccccc2)nc(-n2ccnc2)n1 | -1.97% |
| CCCOc1ccc(-c2nnn(CC(=O)c3ccc4c(c3)OCCO4)n2)cc1 | -6.75% |
| C=CCN1CC[C@]23c4c5ccc(O)c4OC2C(=O)CC[C@@]3(O)C1C5 (some centres not stated) | -3.13% |
| C=CCN1CC[C@]23c4c5ccc(O)c4O[C@H]2C(=O)CC[C@@]3(O)[C@H]1C5 | 29.2% and -16.4% |
| O=C(Nc1ccc(OCC(F)(F)C(F)F)c(C(F)(F)F)c1)c1ccccc1 | 3.85% |
| COc1ccc(C(=O)Nc2ccc(OCC(F)(F)C(F)F)c(C(F)(F)F)c2)cc1OC | -1.87% |
| COc1ccc(S(=O)(=O)N2CCOCC2)cc1NC(=O)CC1CCCC1 | -1.2% |
| O=C(NCc1ccc(F)cc1)Nc1cccc(Cl)c1 | -4.36% |
| CC(C)C(=O)Nc1ccc2c(c1)C(=O)N(CCC(=O)O)C2=O | 3.16% |
| O=C(NCc1ccc2c(c1)OCO2)C1CCCN1S(=O)(=O)c1ccc(Cl)cc1 (configuration not stated) | -0.02% |
| CC(=O)Nc1cccc(NC(=S)Nc2cccc(Cl)c2Cl)c1 | 0.32% |
| COc1cc(/C=C2\SC(c3ccc(C)cc3)=NC2=O)cc(OC)c1OC | -5.86% |
| COc1cc(/C=C2\N=C(C)OC2=O)cc(OC)c1OC | 6.29% |
| Cc1cccc(/C=N\NC(=O)c2sccc2-n2cccc2)c1 | 0.5% |
| COC(=O)C1=C(c2cccc(C#N)c2)C[C@@H]2CC[C@H]1N2C(=O)NCCc1ccccc1 | -2.69% |
| CNC(=S)NNC(=O)c1sccc1OCc1ccc(Cl)cc1Cl | -1.67% |
| NNC(=O)c1sccc1OCc1ccc(Cl)cc1Cl | 39.9% |
| CC(C)CC(CO)N1CCN(C(=O)c2ccc(Cl)c(Cl)c2)CCC1=O (configuration not stated) | -0.29% |
| COc1ccc(NC(=O)c2nnn(CC(=O)Nc3ccccc3OC)c2N)c(OC)c1 | -1.76% |

| Structure (SMILES) | inhibition |
| --- | --- |
| Cn1cnnc1SCc1ccc(C(=O)N=Nc2c(O)n(C)c3ccccc23)cc1 | -4.97% |
| O=C(N=Nc1c(O)n(Cc2ccccc2)c2ccccc12)c1ccc(O)cc1 | 8.8% |
| Cc1nc2ccccc2c(=O)n1NC(=O)C1CC1 | 4.78% |
| CCCCCCC1CCC(C(=O)Nn2c(C)nc3ccccc3c2=O)CC1 (configuration not stated) | 12.2% |
| COc1ccc(NC(=O)C2CC(c3c(F)cccc3Cl)=NO2)cc1 (configuration not stated) | 0.25% |
| COc1ccc(OCCOc2cccc(C=C3C(=O)NC(=O)NC3=O)c2)cc1 | 21.3% |
| O=C(COc1ccc(Cl)cc1)NCCNC(=O)c1cnccn1 | 5.05% |
| O=C(NCC(c1ccco1)N1CCc2ccccc21)C(=O)Nc1ccccc1F (configuration not stated) | 8.05% |
| CCCCOc1ccc(-c2nnn(CC(=O)Nc3ncc(CC(=O)OCC)s3)n2)cc1 | 4.47% |
| CCC(C(=O)O)n1nnc(-c2ccc(-c3ccc(OC)cc3)cc2)n1 (configuration not stated) | 4.02% |
| CC1Cc2ccccc2N1C(=O)CN1CCC(C(N)=O)CC1 (configuration not stated) | 0.29% |
| Cc1ccc(CNC(=O)c2ccc3c(=O)[nH]c4c(C(=O)NCC5CCCO5)sc(=S)n4c3c2)cc1 (configuration not stated) | 6.08% |
| O=C(NCc1ccccc1)c1ccc2c(=O)[nH]c3c(C(=O)NCC4CCCO4)sc(=S)n3c2c1 (configuration not stated) | 9.46% |
| COC(=O)c1ccc(NC(=S)N2CCN(Cc3ccccc3Cl)CC2)cc1 | 3.97% |
| COc1ccc(OC)c(NC(=O)CSc2nc(N3CCOCC3)nc(N3CCOCC3)n2)c1 | -13% |
| COc1ccc(Nc2ncc3c(n2)CC(c2ccc(OC)cc2)CC3=O)cc1 (configuration not stated) | 5.93% |
| COc1ccc(Nc2ncc3c(n2)CC(c2ccc(C)cc2)CC3=O)cc1 (configuration not stated) | 11% |
| CC(=O)c1c(COC(=O)c2cccc(C)c2)nc2ccccc2[n+]1[O-] | -1.11% |
| CC(=O)c1c(N2CCCCC2)nc(=S)n(-c2ccccc2)c1C | -9.27% |
| CN1CCC(N(C)C(=O)c2ccc(Cl)c(S(=O)(=O)Nc3cc(Cl)ccc3Cl)c2)CC1 | -3.22% |
| O=C(CCCN1C(=O)c2cccnc2C1=O)N1CC(=O)N(CCc2ccccc2)C(=O)C1 | 2.7% |
| CC1CCN(CCNC(=O)C2CCN(S(=O)(=O)c3cccc4nsnc34)CC2)CC1 | -5.73% |
| CO/N=C(\Cn1ncc(N2CCOCC2)c(Br)c1=O)c1ccc(Cl)cc1 | -12.1% |

| Structure (SMILES) | inhibition |
| --- | --- |
| O=C(Cn1ncc(N2CCCC2)c(Cl)c1=O)c1ccc(Cl)cc1 | -5.18% |
| O=C(NCCC(=O)N1CCC2(CC1)NCCc1[nH]cnc12)c1cccc(C(F)(F)F)c1 | -1.8% |
| CS(=O)(=O)Nc1ccc(C2=NN(C(=O)c3ccco3)C(c3ccccc3)C2)cc1 (configuration not stated) | 2.8% |
| C=CCSC1=N/C(=C/c2ccsc2)C(=O)N1c1ccccc1 | -5.05% |
| Cc1cc(C)n(-c2ccc(C(=O)NCc3ccc4c(c3)OCO4)cc2)n1 | 8.5% |
| Cc1cc(C)n(-c2ccc(C(=O)Nc3ccc4c(c3)OCO4)cc2)n1 | 12.7% |
| COc1ccc(CCNC(=O)CCc2nc3sc4c(c3c(=O)[nH]2)CCCC4)cc1 | -1.73% |
| CCCCC(CC)CO (configuration not stated) | -4.02% |
| CCCCC(CC)COC(=O)CCCCC(=O)OCC(CC)CCCC (configuration not stated) | 12.3% |
| Cc1csc(NC(=O)c2cccs2)n1 | -0.19% |
| Nc1cc(N2CCCCCC2)c2nonc2c1[N+](=O)[O-] | -8.43% |
| Nc1ccc2nonc2c1[N+](=O)[O-] | -0.05% |
| Cc1cccc2sc(N(CCN(C)C)C(=O)/C=C/c3cccs3)nc12 | 51.5% |
| COc1cccc2sc(N(CCN(C)C)C(=O)/C=C/c3cccs3)nc12 | 8.94% |
| CN(CC(=O)Nc1ccc(S(=O)(=O)N2CCCC2)cc1)Cc1ccc(Cl)cc1Cl | -3.94% |
| O=C(CCC(=O)N(CC(=O)NC1CCCC1)Cc1ccc(F)cc1)Nc1nccs1 | 7.88% |
| O=C(NC1CC1)c1cccc(S(=O)(=O)Nc2ccccc2F)c1 | -4.2% |
| CCN(CC)c1ccc2cc(-c3nc4ccccc4[nH]3)c(=O)oc2c1 | 4.76% |
| CCN(CC)c1ccc(/C=N/Nc2nc3ccccc3[nH]2)c(O)c1 | 19.6% |
| O=c1c2oc3ccccc3c2[nH]c(=S)n1-c1ccc(F)cc1 | 0.38% |
| Fc1ccc(C2C3=C(Nc4ncnn42)c2ccccc2OC3c2ccncc2)cc1 (configuration not stated) | -5.07% |
| Cc1ccc(C2Oc3ccccc3C3=C2C(c2cccs2)n2ncnc2N3)cc1 (configuration not stated) | 55.2% |
| C/C=C\C=C\C(=O)N1CC2(CC(c3cccc(NC(=O)COc4ccc(Cl)cc4)c3)=NO2)C[C@H]1C(N)=O (some centres not stated) | 23.8% |
